# A selection: hits, their analogues and other compounds. The true share with any hit is near 7.3%.
# NPC1 promoter act: NPC1 promoter activation; Huh7 NPC1 promoter luciferase reporter, 24 h; Potency, µM (titrated, usually from 9.22 µM), inactives show at the top dose activation, hits mostly activators; 320,000 tested, 2.4% active; AID 485313; note: % of control where 0% means no effect; nearly all actives have a fitted effect of over 60% in size
#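 NPC1 promoter–luciferase Huh7 cells; 24 h compound; luminescence.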
# Rab9 prom act: activators of Rab9 promoter; Huh7 Rab9 promoter-luciferase reporter, luminescence, 24 h; Potency, µM (doses to about 9.22 µM), inactives show at the top dose activation, negative = inhibition, actives largely listed as activators; 320,000 tested, 2.8% active; AID 485297; note: % of control where 0% means no effect; nearly all actives have a fitted effect of over 60% in size
#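 Luminescence read-out: Huh7 cells stably expressing Rab9-luciferase, treated 24 h with compound at 37 °C, then lysed with luciferase reagent for 10 min at ambient before reading.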
# SMN2 splice up: SMN2 splice variant enhancement; HEK293 SMN2-luciferase splicing reporter, luminescence, 30-36 h; Potency, µM (series often up to 46.1 µM), for inactives: at the highest dose activity change, positive = activation, usual class: activators; 210,000 tested, 2.8% active; AID 1458; note: % of control where 0% means no effect; nearly all actives have a fitted effect of over 55% in size
#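 qHTS luciferase splicing reporter: luminescence rises when SMN2 exon 7 is included in transfected HEK293 cells. Compound exposure lasted 30-36 h at 37C, with 4.5 mM final sodium butyrate as control, followed by a ONE-Glo read.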
# ELG1 genotoxic: inducers of genotoxicity in HEK293T ELG1-luciferase cells. HEK293T ELG1-luciferase reporter, luminescence, 16 h. Potency, µM (series often up to 46 µM), for the others: top-dose activity change, positive = activation, most hits filed as activators. 330,000 tested, 1.3% active. AID 504466; note: % of control where 0% means no effect; nearly all actives have a fitted effect of over 60% in size
#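 ELG1-luciferase HEK293T cells, 2,000/well; compound pinned in; 16 hr, 37 °C, 5% CO2; ONE-Glo, 30 min RT; luminescence on CCD imager.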
# FLuc counter: counter-screen for miR-21 project: firefly luciferase inhibitors or activators. 360,000 tested, 6.9% active. Potency, µM (top dose mostly 57.5 µM), without a hit: top-dose activity change, negative = inhibition, actives largely listed as inhibitors. purified FLuc, Km substrates, luminescence inhibition. P08659. AID 588342;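 note: plate controls were vehicle for no effect and reference inhibitor for full effect; nearly all actives have a fitted effect of over 55% in size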
# Target sequence (P08659 whole entry, looked up): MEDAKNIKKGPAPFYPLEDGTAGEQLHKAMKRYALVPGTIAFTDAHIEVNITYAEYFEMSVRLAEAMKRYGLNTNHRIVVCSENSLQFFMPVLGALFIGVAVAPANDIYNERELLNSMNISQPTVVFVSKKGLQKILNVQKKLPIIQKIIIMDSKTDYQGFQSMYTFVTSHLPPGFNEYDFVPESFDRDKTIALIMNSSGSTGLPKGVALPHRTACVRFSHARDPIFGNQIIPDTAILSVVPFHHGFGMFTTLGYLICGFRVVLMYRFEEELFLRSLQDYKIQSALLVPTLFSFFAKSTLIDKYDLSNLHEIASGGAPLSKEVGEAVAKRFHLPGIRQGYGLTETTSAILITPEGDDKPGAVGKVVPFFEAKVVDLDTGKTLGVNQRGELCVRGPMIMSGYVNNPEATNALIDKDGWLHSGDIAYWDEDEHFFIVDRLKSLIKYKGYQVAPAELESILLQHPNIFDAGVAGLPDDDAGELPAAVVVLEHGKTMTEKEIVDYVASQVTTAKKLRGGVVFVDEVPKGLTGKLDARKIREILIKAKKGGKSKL
#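 Purified P. pyralis luciferase, 10 nM final, with Km-level 10 uM D-luciferin and 10 uM ATP in 50 mM Tris acetate pH 7.5, 10 mM Mg acetate, 0.01% Tween-20, 0.05% BSA; 6-point qHTS titration about 60 µM downward; luminescence read.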
# KinaseGlo FLuc: blocks Kinase-Glo luciferase, a counter-screen artifact; Q27757; Kinase-Glo luciferase, ATP luminescence, 8 min; 200,000 tested, 0.28% active; AID 1379; Potency, µM (top dose mostly 38.3 µM), inactives show at the top dose activity change, negative = inhibition, actives largely listed as inhibitors; note: % is set by controls: 0 for no effect and ±100 for the full control effect; nearly all actives have a fitted effect of over 60% in size
#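 Substrate mix (final 50 mM imidazole pH 7.2, 50 mM KCl, 7 mM MgCl2, 10 uM ATP, 0.01% Tween 20, 0.05% BSA) plus pin-tool compound, then Kinase-Glo detection mix; 8 min ambient, luminescence read.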
# Starred values were filed as active, the others as inactive; ? = inconclusive; · = no result given; [ ] = remark or other dose. Calls come from the whole dose curve; as a rule, active = well fitted curve in the direction sought with a large enough effect; inconclusive = small, poorly fitted or top-dose-only effect, or another doubt; inactive = no such curve, though single readings can be large; an effect the other way counts as inactive or inconclusive. Potency is the fitted concentration of half-maximal effect.
SMILES,NPC1 promoter act,Rab9 prom act,SMN2 splice up,ELG1 genotoxic,FLuc counter,KinaseGlo FLuc
O=C(CN1CCN(Cc2ccccc2)CC1)Nc1cccc(Br)c1,-4%,1%,·,-9%,3%,·
CC(=O)c1ccc(N2CCN(C(=O)c3cc(-c4ccc5c(c4)OCO5)nc4ccccc34)CC2)cc1,6%,11%,?,-11%,7.6µM*,-10%
NC(=O)c1ccc(-c2noc(-c3cccc(Cl)c3)n2)cc1,2.5µM*,?,·,?,?,·
Cc1ccc(O)c(NC(=O)c2onc(C)c2Cl)c1,18%,-6%,·,?,17µM*,·
COC(=O)c1ccc(N/N=C/c2cc([N+](=O)[O-])cc(OC)c2O)cc1,6%,-2%,·,10%,?,1%
CCOC(=O)C1=NNC2(CC(=O)N(c3cccc(C)c3)C2=O)C1 (centres undefined),-2%,-9%,·,0%,7%,·
Cc1nnc(SCC(=O)Nc2ccccc2)c2ccccc12,22%,13%,·,-2%,17µM*,·
CCc1nc2ccc(C)cc2c(C(=O)Oc2cccc3cccnc23)c1C,3%,2%,-15%,0%,4%,1%
CCn1c(-c2ccc(F)cc2)cnc1SCC(=O)N1CCc2ccccc21,-2%,-1%,27%,13%,?,2%
S=C(c1ccc(-c2ccc(Cl)cc2Cl)o1)N1CCCC1,?,?,·,10%,11µM*,·
CC(C)CCn1c(SCC(=O)NC2CC2)nc2cc(Cl)ccc2c1=O,0%,-3%,·,0%,-1%,·
FC(F)(F)Oc1ccc(Nc2nc3ccccc3o2)cc1,2.5µM*,?,?,?,8.5µM*,-5%
CCCCCCOc1ccc(/C=C/C(=O)N2CCOCC2)cc1OC,0%,7%,·,1%,-3%,·
COc1cc(S(=O)(=O)Nc2ccc3c(c2)C(=O)N(C)C3=O)ccc1NC(C)=O,·,·,·,1%,·,·
O=C(CC(Nc1ccccc1Cl)C(=O)OCC(=O)c1cccs1)c1ccccc1 (centres undefined),5%,15%,-8%,?,-18%,0%
CC(C)(C)NC(=O)COc1ccc(CNCc2cccs2)cc1,-1%,0%,-12%,0%,2%,7%
CCOc1ccccc1C(=O)Nc1cc2c(cc1C)n(C)c(=O)c(=O)n2C,·,·,·,·,1%,·
CC(=O)c1ccc(Nc2nc(=O)c3cccnc3s2)cc1,·,·,?,·,-10%,-1%
COc1ccc(C(=O)c2c(C)oc3ccc(O)cc23)cc1,-5%,-3%,·,-5%,-14%,·
Clc1ccc(NCc2nc3ccccc3n2CCOc2ccccc2)cc1,·,·,-30%,·,?,·
O=C(Nc1ncc([N+](=O)[O-])s1)c1ccccc1Br,3.5µM*,?,·,8%,?,·
CCCN(CCC)CCCNC(=O)Cn1cnc2sc(C)c(S(=O)(=O)N3CCC(C)CC3)c2c1=O,-1%,0%,12%,2%,4%,·
Cc1ccccc1Nc1nnc(SCC2CCCCO2)s1 (centres undefined),0.71µM*,2.8µM*,11µM*,?,2.4µM*,-28%
O=C(O)Cc1ccc(NC(=O)c2ccc(Cl)c(Cl)c2)cc1,2%,-5%,12%,12%,8.5µM*,1%
COc1cc(OC)cc(C(=O)/C=C2\Sc3ccccc3N2C)c1,?,?,·,?,7.6µM*,·
SMILES,NPC1 promoter act,Rab9 prom act,SMN2 splice up,ELG1 genotoxic,FLuc counter,KinaseGlo FLuc
CC(NC(=O)CCc1nnc(Cc2cccc(C(F)(F)F)c2)o1)C1CC1 (centres undefined),14%,?,·,?,27µM*,-5%
Oc1cc(-n2cccn2)c(O)cc1-n1cccn1,-1%,-2%,·,?,17µM*,·
CCCCc1ccc(-c2nc(N)n[nH]2)cc1,3.2µM*,1.6µM*,6.3µM*,?,6µM*,-2%
O=C1CCCC/C1=N\Nc1ccc(C2CCCCC2)cc1,25%,?,·,4.6µM*,1.7µM*,·
CCCn1c(C2CC(=O)N(c3cc(OC)ccc3OC)C2)nc2ccccc21 (centres undefined),-4%,-2%,-4%,-18%,4%,1%
Cc1nc(NC(=O)c2ccco2)sc1-c1csc(Nc2ccc(Cl)cc2)n1,-2%,4%,-27%,-10%,11µM*,1%
COCCNc1nc2c(S(=O)(=O)c3ccc(C)c(C)c3)nnn2c2ccc(Cl)cc12,·,·,-3%,·,-3%,·
O=C(NCCc1ccccc1)c1cccnc1,?,3.2µM*,?,13µM*,?,1%
Cc1cc(C)nc(Nc2nc3ccccc3o2)n1,23%,18%,·,3%,-10%,·
CCC(C)(C)C1CCC(NC(=O)c2ccc(S(=O)(=O)N3CCOCC3)cc2)CC1 (centres undefined),1%,1%,·,-4%,·,·
NC(=O)N/N=C/c1cn(-c2ccccc2)nc1-c1cccnc1,1%,-2%,·,6%,9.5µM*,·
COc1cc(C(=O)Nc2cccc(-c3nc4cc(C)ccc4o3)c2C)cc(OC)c1OC,16%,7%,5%,11%,0.95µM*,1%
Cc1ccc(NC(=O)c2nnn(-c3cc(C)cc(C)c3)c2N)cc1,16%,-5%[1.84 µM],-7%,4%,?,-2%
Cc1ccc(-c2csc(NC(=O)c3ccc(-c4ccccc4)cc3)n2)o1,17%,-8%,-45%,18µM*,4.3µM*,3%
COc1ccc(/C=C/C(=O)NC(=S)N2CCN(c3ccccc3OC)CC2)cc1,4µM*,?,·,18%,?,·
O=S(=O)(c1ccccc1C(F)(F)F)N1CCC(n2cnc3ccccc32)CC1,-3%,4%,-7%,-9%,0%,0%
Cc1cc(/C=C2/C(=O)NN(c3ccccc3)C2=O)c(C)n1-c1ccc(O)cc1,?,2.5µM*,-77%,?,0.15µM*,-11%
CCn1cc(C(=O)O)c(=O)c2cc(F)c(N3CCN[C@@H](C)C3)c(F)c21,·,·,-5%[20.6 µM],·,·,0%[17.1 µM]
c1ccc(-c2nc(-c3nccc4ccccc34)oc2-c2ccccc2)cc1,?,3.2µM*,·,?,6µM*,·
Cc1ccc(OC(=O)c2cc(-c3ccc4c(c3)OCCO4)on2)c(C)c1,·,·,·,·,1.5µM*,·
O=C(Oc1ccc(-c2ccccc2)cc1)N1CCCCC1,·,·,?,·,8.5µM*,-1%
Cc1ccccc1-c1nnc(SCc2ccc(F)cc2)o1,?,24%,-9%,?,15µM*,3%
Nc1ccc(C(=O)N/N=C/c2c[nH]c3ccccc23)cc1,6%,3%,·,6%,13µM*,·
O=C(N/N=C/c1c[nH]c2ccccc12)c1cc(Cl)ccc1O,21%,14%,·,7%,17µM*,·
CSC(C1CCCC1)n1nnc2ccccc21 (centres undefined),-1%,-2%,·,-2%,7%,·
COC(=O)c1ccc2nc(NC(=O)CSCC(=O)OCC(=O)c3ccccc3)sc2c1,11%,11%,2%,15%,17µM*,-1%

# Source: PubChem
